# Rows were chosen to be rich in hits. Some 4.1% of all compounds tested hit in one or more screens of this group.
# Peg3 promoter = reduces Peg3 promoter-driven luciferase expression in HeLa | HeLa PEG-Prom luciferase reporter, luminescence, overnight | 1.7% of 360,000 active | AID 588405 | inhibition, % at 20 µM;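 active = inhibition of at least 50% at 20 µM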
# TWEAK-Fn14 inh = blocks TWEAK-Fn14 interaction in a reporter cell assay; TWEAK-stimulated Fn14 reporter cells, luciferase luminescence, 8 h; inhibition, % at 10 µM; 2% of 360,000 active; AID 1159606; in the data active = inhibition above about 50%
# EBV LMP1 NFkB = reduces LMP1-driven NF-kappaB luciferase signal; 0.69% of 350,000 active; inhibition, % at 12.5 µM; AID 504558; LMP1-induced NF-kappaB luciferase reporter cells, luminescence; in the data active = inhibition above about 41%;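 note: 0% = neutral control wells and 100% = reference inhibitor control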
# TROY NFkB inh = TROY signaling inhibition. Q293 LMP1-TROYcd NF-kB luciferase reporter, 4 h. inhibition, % at 10 µM. 0.98% of 360,000 active. AID 1347056;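 active = compounds whose plate-normalised and pattern-corrected inhibition of the luciferase reporter signal at the single screening dose is 50% or more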
# MITF TRPM1 inh = inhibitors of MITF-driven TRPM1 promoter in melanoma cells; SK-MEL-5 TRPM1 promoter luciferase, 24 h; inhibition, % at 12.5 µM; 0.83% of 330,000 active;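 active = mean inhibition across replicates of 60% or more, whatever share of single replicates reaches that level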
# Shn3 3UTR inh = inhibitors of Schnurri-3 3'UTR reporter in osteoblasts | Clone20 osteoblast Shn3 3'UTR firefly luciferase, 24 h | inhibition, % at 12.5 µM | 0.52% of 360,000 active | AID 588674;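 active = mean inhibition of at least 75% with every replicate also reaching 75%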;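 note: 0% = median of neutral control wells and 100% = pilot-screen positive control compound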
# * hit, by the source's call; . = not tested or not shown.
SMILES,Peg3 promoter,TWEAK-Fn14 inh,EBV LMP1 NFkB,TROY NFkB inh,MITF TRPM1 inh,Shn3 3UTR inh
CCOC(=O)/C=C/C(=O)OCC(=O)Nc1cccc(Cl)c1Cl,13.6,-10.6,-9.7,-14.9,-0.1,-4.3
Nc1ncnc2c1c(-c1ccc(Oc3ccccc3)cc1)cn2C1CCCC1,71.5*,7.8,47.5*,17.1,6.1,89.8*
COc1cc(OC)nc(Nc2nc(C(N)Cc3ccc(F)cc3)cs2)n1 (centres undefined),95.7*,-11.2,.,-9.3,.,10.9
COc1ccc(C(C(=O)NC2CCCC2)N(C(=O)c2csnn2)C2CCCC2)cc1 (centres undefined),4.2,10.7,-4.3,20.4,-6.3,10.1
COc1cc2c(O)c3c(c(-c4ccc5c(c4)OCO5)c2cc1OC)C(=O)OC3,80.6*,-59.9,-241.2,-12.3,27.1,79.9
O=C(NCCOc1ccccc1)c1ccc2c(c1)OCO2,41.4,93.8*,65.7*,63.3*,58.6,-4.0
Cc1cc(C)nc(N/N=C/c2cc(Br)ccc2O)n1,-31.5,-5.1,8.1,-23.9,9.9,88.8*
O=C(O)c1ccc(N=Nc2c(O)[nH]c3cc(Cl)ccc23)cc1,-191.8,55.2*,-95.4,-60.8,-102.4,-50.0
O=C(CN1C(=O)/C(=C2\SC(=S)N(C3CCS(=O)(=O)C3)C2=O)c2ccccc21)Nc1ccc(F)cc1 (centres undefined),26.5,78.4*,1.7,-8.6,26.0,-40.8
O=[N+]([O-])c1ccc(CS(=O)c2ccccc2)cc1 (centres undefined),1.3,9.5,7.6,0.5,-7.0,2.2
C[C@H]1Cn2cnc(C(=O)NCc3ccc(CNC(=O)OC(C)(C)C)cc3)c2C(=O)N1,18.5,-17.8,12.7,-0.8,.,22.8
O=C(Cc1ccccc1)Nc1ccccc1C(=O)N1CCN(c2ccccc2)CC1,12.1,5.6,-8.7,-23.4,6.8,6.3
Cc1cccc(C(=O)OCC(=O)c2ccc3c(c2)OCO3)c1O,-349.4,-23.6,-59.1,-22.4,-120.3,-101.0
O=C(CSc1nnnn1C1CC1)Nc1ccc(S(=O)(=O)N2CCOCC2)cc1,7.5,3.7,-2.3,-1.3,6.6,-4.8
CCOc1ccccc1CNC(=O)CCn1ccc2cc(S(=O)(=O)N3CCCCC3)ccc21,18.2,-5.0,-3.7,9.1,6.9,30.3
COc1ccccc1-n1c(-c2ccccc2)n[nH]c1=S,4.4,-3.4,46.4*,7.4,5.6,48.2
C=CCn1c(=O)c(C(=O)NC2CC2)c(O)c2cc(OC)c(OC)cc21,3.6,17.4,-1.8,1.1,-7.1,-3.3
CCOC(=O)c1cc([N+](=O)[O-])sc1NC(=O)CC,5.4,99.1*,0.6,1.7,7.3,7.7
CCc1ccc(C(=O)COC(=O)c2cccs2)cc1,-182.4,2.9,-24.5,5.6,-76.0,-22.0
O=C(c1cccs1)N1CCCC1,17.7,0.3,-2.4,-4.5,2.8,-7.1
CCN(CC)S(=O)(=O)c1ccc(-c2nnc(SCC(=O)N3CCc4ccccc43)o2)cc1,52.2*,-13.0,-41.0,-20.4,24.2,41.1
CCOc1ccc(CN(C)CC(=O)Nc2cc(C)c(C)cc2[N+](=O)[O-])cc1,-118.8,44.4,1.1,67.4*,4.5,-14.6
COC(=O)c1ccn(Cc2ccccc2Cl)n1,-143.6,-7.7,-16.2,-59.3,-53.3,-41.6
COc1ccc(C(=O)c2sc3nc(-c4ccccc4)ccc3c2N)cc1,-22.9,1.9,-10.2,-29.4,-8.8,-2.5
COc1cc(C(=O)O/N=C2/C=C(C)C(=O)C=C2C)cc(OC)c1OC,6.7,39.6,13.6,21.9,14.1,21.8
SMILES,Peg3 promoter,TWEAK-Fn14 inh,EBV LMP1 NFkB,TROY NFkB inh,MITF TRPM1 inh,Shn3 3UTR inh
Cc1ccc(CNC(=O)C2CCCN(S(=O)(=O)N3CC(C)CC(C)C3)C2)cc1 (centres undefined),-1.9,0.0,-4.8,7.4,3.1,11.4
CCc1cnc(Nc2nc(C(N)Cc3ccc(Cl)cc3)cs2)nc1 (centres undefined),3.6,-6.4,.,3.6,.,-14.1
CCN1C(=O)/C(=C\c2nc3ccccc3c(=O)n2CC)c2ccccc21,19.9,19.4,-36.6,6.2,-4.2,-20.7
COc1cccc(C2=Cc3ccc(F)cc3C(CC(C)=O)N2c2ccc(C#CC3(O)CCCCC3)cc2)c1 (centres undefined),.,65.0*,.,-4.1,.,.
CC(C)(C)c1cc(N2CCOCC2)n2ncc(-c3ccc(Cl)cc3)c2n1,-58.1,-17.9,-11.6,-21.5,-35.5,9.0
O=C(CCC(=O)OCC(F)(F)C(F)F)Nc1ccc(F)cc1F,12.2,-0.5,-2.1,-8.6,2.2,-5.4
CCC(=O)n1nc(-c2ccc(Cl)cc2)nc1SC,-175.6,77.1*,-8.9,-31.1,-59.3,-25.7
NC(N)=NN=C(c1ccc(F)cc1)c1ccc(C(F)(F)F)cc1,98.6*,55.9*,-9.5,17.2,102.8*,-10.5
CC(C)CC(=O)Nc1ncc([N+](=O)[O-])s1,16.9,15.1,-21.3,-7.1,-4.9,0.9
CC(=O)c1ccc(OCC(=O)N2CCCC2c2ccc3c(c2)OCCCO3)cc1 (centres undefined),-2.0,-4.7,-1.5,4.8,-8.2,9.5
NC1=NC(=O)/C(=C/c2cccs2)S1,-16.0,-11.2,-10.6,-10.1,-18.5,-15.2
O=C(Nc1ccccc1-c1ccccc1)c1ccc(NC(=O)c2ccco2)cc1,23.6,28.5,10.5,15.5,1.5,6.1
COc1ccccc1NC(=O)CC(c1ccc(OC(C)C)cc1)c1ccccc1OC (centres undefined),13.3,4.3,54.1*,7.4,8.2,18.2
COc1ccc(-c2cc(C(F)(F)F)c(C#N)c(SCC(=O)O)n2)cc1,26.6,-22.3,0.8,2.7,14.8,-8.3
CN(C(=O)c1cccc(NC(=O)Cc2ccc(NC(=O)C3CCN(C(=O)C4CCC4)CC3)cc2)c1)C1CC1,-19.3,3.6,-0.1,-14.2,-2.7,3.9
COc1cc(O)cc(O)c1C(=O)/C=C/c1ccccc1,23.6,78.2*,-2.8,4.5,18.7,-6.2
CS(=O)(=O)c1ccc(Cl)c(NC(=O)c2cc(S(=O)(=O)N3CCOCC3)ccc2N2CCCC2)c1,17.2,-14.3,1.1,-19.2,-17.8,1.3
S=C(NNc1ccnc2cc(Cl)ccc12)Nc1ccc(Cl)cc1Cl,52.3*,7.1,10.9,19.5,64.5*,87.9*
CC1(Cc2ccc3c(c2)OCO3)C(=O)Nc2ccc(-c3cccc(C(F)(F)F)c3)cc21 (centres undefined),9.1,102.7*,.,6.2,.,31.2
O=C(/C=C/c1ccc(OCc2ccccc2)c(OCc2ccccc2)c1)c1cccnc1,36.8,-7.9,-10.4,-4.2,23.9,88.8*
FC(F)(F)c1ccccc1-n1c(-c2ccco2)n[nH]c1=S,-7.8,87.6*,12.4,25.5,1.4,-1.9
